Laboratory results taken from PubChem BioAssay.
Several values for one entry are separate records, joined by “and”; a condition that tells them apart may be missing. Equal values may be shown once. Activity calls are given as the source filed them.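 The calls were made as follows, unless noted: active = normalized viability below 100% at a tested concentration; inactive = the rest.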

Key:
[1] = Wnt pathway potentiators raising nuclear beta-catenin – imaging, WNT3A-conditioned medium, mouse C2C12, NPC library, primary screen (AID 1117326; in the data active = nuclear beta-catenin stimulation mostly above about 4.2%, no sharp cut-off; inactive = mostly below about 10%); details: stronger effect = higher value
[2] = stimulators of insulin release from INS-1E, primary screen, cell-based, 5 mM glucose, NPC library (AID 1117329;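 active = compound raises insulin release from rat beta cells at 5 mM glucose, no numeric limit stated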); details: rat INS-1E insulin secretion, at 10 µM, stronger effect = higher value
[3] = growth inhibition of GSK3B-pretreated HCT116 cells – cell-based, CellTiter-Glo, 0.2 to 20 µM (AID 1117336;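 active = compounds lowering colon cancer cell viability after pretreatment blocking the GSK3B kinase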); details: HCT116 viability after GSK3B inhibitor, at 20 µM, stronger effect = higher value
[4] = inhibition of endothelial tube formation, primary screen, imaging, VEGF stimulated, CD31 staining, tube area, NPC library (AID 1117340;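 active = compound that reduces growth-factor-driven endothelial tube area in a mixed cell culture, no cutoff stated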); details: VEGF-stimulated ADSC/ECFC co-culture, at 10 µM, stronger effect = higher value
[5] = GLP1 release stimulators, primary, NCI-H716, NPC library (AID 1117341;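 active = compound raises GLP1 secretion from the human gut endocrine cells, with no numeric limit stated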); details: NCI-H716 cells, at 10 µM, stronger effect = higher value
[6] = HCT116 colon cancer cell growth inhibition, primary screen, CellTiter-Glo luminescence, NPC library (AID 1117342;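 active = compounds that lower survival of HCT116 colon cancer cells in the luminescence readout, no numeric limit stated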); details: at 20 µM (top of the series)
[7] = reduced SW480 viability measured with CellTiter-Glo, NPC library, primary (AID 1117343;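 active = compounds that lower viability of the colon cancer cells in the luminescence readout, with no numeric limit stated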); details: CellTiter-Glo luminescence; at 20 µM (top of the series) unless noted
[8] = NPC library primary testing for decreased DLD-1 cell viability via CellTiter-Glo (AID 1117346;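 active = compounds that lower survival of DLD-1 colon cancer cells in the luminescence readout, no cutoff given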); details: DLD-1 viability, CellTiter-Glo luminescence; at 20 µM (top of the series)
[9] = EMT-state selective cytotoxicity in co-culture – imaging, PC-3E GFP, TEM4-18 mCherry, primary screen (AID 1345086;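 active = compounds killing one labelled cell type while sparing the other, by normalised counts and ratio limits, not self-fluorescent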;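 as to all read-outs here: cells exposed to compound for 72 h before imaging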;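 as to red/green cell ratio (normalised): normalised mesenchymal count divided by normalised epithelial count so high means epithelial killing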); details: PC-3E GFP / TEM4-18 mCherry co-culture, imaging cell counts, at 1 µM; for red/green cell ratio (normalised): actives lie on both sides, counts scaled to control wells, 1 = unselective
[10] = viability loss with induced miR-34 in A549 – imaging, A549 dox-inducible miR-34, nuclei and caspase counts, primary screen (AID 1347080;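 active = compounds whose cell count with miR-34 switched on is under 0.7 times the count with it off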); details: A549 miR-34 inducible, Hoechst nuclei count, 48 h
[11] = MELAS cybrid and Rieske KO viability enhancers – cell-based, MELAS cybrids, Rieske KO mouse fibroblasts, CellTiter-Glo, primary screen (AID 1508586;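 active = mean z-score across replicates of 1.96 or higher in either the MELAS or the Rieske mutant cell line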;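 also: z relative to plate mean and SD of compound and empty wells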); details: low glucose
[12] = drug combination growth inhibition, ovarian cancer – cell-based, oncology-focused library, rucaparib conditional, profiling panel (AID 1508598); details: patient-derived ovarian cancer cells, CellTiter-Glo viability, 144 h, stronger effect = lower value
[13] = P. berghei load reduction in hepatocytes – cell-based, HepG2, luciferase luminescence, HepG2 viability, primary screen (AID 624349; in the data active = parasite load remaining mostly below about 12%, no sharp cut-off; inactive = mostly above about 10%;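 also: 100% = mean of DMSO negative control wells on the same plate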); details: P. berghei liver stage in HepG2, luciferase luminescence, concentration not given here; parasite load remaining: stronger effect = lower value; viability: measured here: HepG2 viability without parasites
[14] = biological target: NAD(+) hydrolase SARM1 (Homo sapiens) (UniProt Q6SZW1); assay: blocking NAD cleavage by SARM1 SAM-TIR – cell lysate, NAD-Glo luminescence (AID 1508614;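 active = compound whose remaining NAD level is above about 45 nM, limit read from the data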;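 also: higher remaining NAD means stronger inhibition of SARM1 NADase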); details: SAM-TIR HEK293T lysate NADase, at 1 µM, stronger effect = higher value
NAD(+) hydrolase SARM1 (Homo sapiens), sequence (Q6SZW1 whole entry, looked up): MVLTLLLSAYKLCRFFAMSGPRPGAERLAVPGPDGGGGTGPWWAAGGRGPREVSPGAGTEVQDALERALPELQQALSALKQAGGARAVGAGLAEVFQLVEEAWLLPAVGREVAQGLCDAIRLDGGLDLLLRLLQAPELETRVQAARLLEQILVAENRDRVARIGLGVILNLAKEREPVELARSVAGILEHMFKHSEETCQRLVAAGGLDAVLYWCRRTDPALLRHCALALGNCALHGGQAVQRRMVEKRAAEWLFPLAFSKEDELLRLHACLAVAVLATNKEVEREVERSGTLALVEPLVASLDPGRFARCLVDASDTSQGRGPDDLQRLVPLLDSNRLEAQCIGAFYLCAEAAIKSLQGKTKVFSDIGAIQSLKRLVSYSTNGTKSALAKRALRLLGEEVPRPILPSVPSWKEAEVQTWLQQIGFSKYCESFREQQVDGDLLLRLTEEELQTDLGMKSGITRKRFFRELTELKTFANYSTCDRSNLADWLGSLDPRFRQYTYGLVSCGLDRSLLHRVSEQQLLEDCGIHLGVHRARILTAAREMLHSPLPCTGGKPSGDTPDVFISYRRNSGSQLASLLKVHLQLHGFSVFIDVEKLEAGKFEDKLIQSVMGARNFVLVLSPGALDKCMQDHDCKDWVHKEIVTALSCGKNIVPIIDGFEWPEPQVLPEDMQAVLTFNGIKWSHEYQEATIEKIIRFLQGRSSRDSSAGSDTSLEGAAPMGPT

[15] = compounds altering viability of human ES cells (AID 493140; call rule not given here;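 also: cells exposed to compounds for four days before counting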); details: human embryonic stem cell survival screen; stronger effect = higher value
[16] = measured here: epithelial PC-3E GFP cell survival
[17] = measured here: mesenchymal TEM4-18 mCherry cell survival
[18] = stronger effect = lower value, cell number ratio, induced over uninduced
[19] = measured here: relative caspase fold change +Dox/-Dox
[20] = measured here: total cells with miR-34 induction, stronger effect = lower value
[21] = measured here: total cells without miR-34 induction
[22] = MELAS cybrid survival, CellTiter-Glo 48 h, stronger effect = higher value
[23] = Rieske KO mouse fibroblast survival, CellTiter-Glo 72 h

COc1cc2ncnc(Nc3ccc(F)c(Cl)c3)c2cc1OCCCN1CCOCC1
nuclear beta-catenin stimulation ([1]; at 10 µM): 78.2% (active) | nuclear beta-catenin stimulation ([1]; stimulation, at 2 µM): 2.5% | insulin secretion stimulation [2]: 0.7% (inactive) | viability decrease [3]: 44.5% (inactive) | tube area decrease [4]: 65.5% (active) | GLP1 secretion stimulation [5]: -2.9% (inactive) | inhibition of viability [6]: 98.7% (active) | viability decrease (inhibition) [7]: 101% (active) | viability decrease (inhibition) [8]: 98.1% (active) | red/green cell ratio (normalised) [9]: 1.15 (inactive) | normalised cell number [9, 16]: 0.79 | normalised cell number [9, 17]: 0.91 | fold change [10, 18]: 0.786 (inactive) and 0.938 (inactive) and 0.793 (inactive) | fold change [10, 19]: 1.64 and 1.38 and 1.39 | cell count [10, 20]: 4800 and 6990 and 6580 | cell count [10, 21]: 6110 and 7460 and 8300 | z-score [11, 22]: -0.609 (inactive) and 0.334 and 0.781 (inactive) | z-score [11, 23]: -0.845 and 2.09 and 1.88 | viability ([12]; at 0.000305 µM, OCI-C5x cells, with rucaparib 10 µM, 100% = cells with rucaparib alone): 94.6% (active) | viability ([12]; at 0.000305 µM, OCI-C5x cells, without rucaparib): 94.5% (active) | viability ([12]; at 0.000305 µM, OCI-P5x cells, with rucaparib 20 µM, 100% = cells with rucaparib alone): 100% (inactive) | viability ([12]; at 0.000305 µM, OCI-P5x cells, without rucaparib): 100% (inactive) | viability ([12]; at 0.00122 µM, OCI-C5x cells, with rucaparib 10 µM, 100% = cells with rucaparib alone): 98.1% (active) | viability ([12]; at 0.00122 µM, OCI-C5x cells, without rucaparib): 93.8% (active) | viability ([12]; at 0.00122 µM, OCI-P5x cells, with rucaparib 20 µM, 100% = cells with rucaparib alone): 106% (inactive) | viability ([12]; at 0.00122 µM, OCI-P5x cells, without rucaparib): 100% (inactive) | viability ([12]; at 0.00488 µM, OCI-C5x cells, with rucaparib 10 µM, 100% = cells with rucaparib alone): 95.1% (active) | viability ([12]; at 0.00488 µM, OCI-C5x cells, without rucaparib): 102% (inactive) | viability ([12]; at 0.00488 µM, OCI-P5x cells, with rucaparib 20 µM, 100% = cells with rucaparib alone): 95.6% (active) | viability ([12]; at 0.00488 µM, OCI-P5x cells, without rucaparib): 100% (inactive) | viability ([12]; at 0.0195 µM, OCI-C5x cells, with rucaparib 10 µM, 100% = cells with rucaparib alone): 109% (inactive) | viability ([12]; at 0.0195 µM, OCI-C5x cells, without rucaparib): 98% (active) | viability ([12]; at 0.0195 µM, OCI-P5x cells, with rucaparib 20 µM, 100% = cells with rucaparib alone): 98.7% (active) | viability ([12]; at 0.0195 µM, OCI-P5x cells, without rucaparib): 96.3% (active) | viability ([12]; at 0.0781 µM, OCI-C5x cells, with rucaparib 10 µM, 100% = cells with rucaparib alone): 101% (inactive) | viability ([12]; at 0.0781 µM, OCI-C5x cells, without rucaparib): 92% (active) | viability ([12]; at 0.0781 µM, OCI-P5x cells, with rucaparib 20 µM, 100% = cells with rucaparib alone): 98.6% (active) | viability ([12]; at 0.0781 µM, OCI-P5x cells, without rucaparib): 100% (active) | viability ([12]; at 0.313 µM, OCI-C5x cells, with rucaparib 10 µM, 100% = cells with rucaparib alone): 101% (inactive) | viability ([12]; at 0.313 µM, OCI-C5x cells, without rucaparib): 99.7% (active) | viability ([12]; at 0.313 µM, OCI-P5x cells, with rucaparib 20 µM, 100% = cells with rucaparib alone): 88.2% (active) | viability ([12]; at 0.313 µM, OCI-P5x cells, without rucaparib): 101% (inactive) | viability ([12]; at 1.25 µM, OCI-C5x cells, with rucaparib 10 µM, 100% = cells with rucaparib alone): 103% (inactive) | viability ([12]; at 1.25 µM, OCI-C5x cells, without rucaparib): 94.5% (active) | viability ([12]; at 1.25 µM, OCI-P5x cells, with rucaparib 20 µM, 100% = cells with rucaparib alone): 98.4% (active) | viability ([12]; at 1.25 µM, OCI-P5x cells, without rucaparib): 97.2% (active) | viability ([12]; at 5 µM, OCI-C5x cells, with rucaparib 10 µM, 100% = cells with rucaparib alone): 56.7% (active) | viability ([12]; at 5 µM, OCI-C5x cells, without rucaparib): 72% (active) | viability ([12]; at 5 µM, OCI-P5x cells, with rucaparib 20 µM, 100% = cells with rucaparib alone): 86.8% (active) | viability ([12]; at 5 µM, OCI-P5x cells, without rucaparib): 99.3% (active)

NCCCNCCSP(=O)(O)O
parasite load remaining [13]: 26.6% (inactive) | viability [13]: 110% | nuclear beta-catenin stimulation ([1]; at 10 µM): -1.3% (inactive) | nuclear beta-catenin stimulation ([1]; stimulation, at 2 µM): 0.9% | insulin secretion stimulation [2]: 3% (inactive) | viability decrease [3]: -4.2% (inactive) | tube area decrease [4]: -8.5% (inactive) | GLP1 secretion stimulation [5]: -1.2% (inactive) | inhibition of viability [6]: 2.2% (inactive) | viability decrease (inhibition) [7]: 0.3% (inactive) | viability decrease (inhibition) [8]: 0% (inactive) | red/green cell ratio (normalised) [9]: 1.19 (inactive) | normalised cell number [9, 16]: 1.03 | normalised cell number [9, 17]: 1.23 | fold change [10, 18]: 1.03 (inactive) and 0.865 (inactive) | fold change [10, 19]: 1.84 and 1.27 | cell count [10, 20]: 10300 and 9430 | cell count [10, 21]: 10000 and 10900 | z-score [11, 22]: 0.141 (inactive) and 0.413 (inactive) | z-score [11, 23]: -0.0647 and -0.947 | remaining NAD [14]: 10 nM (inactive)

CN(C)CCN(Cc1ccc(Cl)cc1)c1ccccn1
survival [15]: 0.25 (inactive) | parasite load remaining [13]: 93.8% (inactive) | viability [13]: 98.9% | nuclear beta-catenin stimulation ([1]; at 10 µM): 1.9% (inactive) | nuclear beta-catenin stimulation ([1]; stimulation, at 2 µM): 1.4% | insulin secretion stimulation [2]: 88.8% (active) | viability decrease [3]: -112% (inactive) | tube area decrease [4]: -2% (inactive) | GLP1 secretion stimulation [5]: 7% (inactive) | inhibition of viability [6]: 30.7% (inactive) | viability decrease (inhibition) [7]: 41.9% (inactive) | viability decrease (inhibition) [8]: 2.4% (inactive) | red/green cell ratio (normalised) [9]: 0.8 (inactive) | normalised cell number [9, 16]: 1.16 | normalised cell number [9, 17]: 0.92 | fold change [10, 18]: 0.853 (inactive) | fold change [10, 19]: 1.28 | cell count [10, 20]: 7570 | cell count [10, 21]: 8880 | z-score [11, 22]: -0.0317 (inactive) | z-score [11, 23]: -0.776 | remaining NAD [14]: 10 nM (inactive)
